Experimental findings from paper PMC10313818 are described below.

Test [1] deals with 60 kDa heat shock protein, mitochondrial (UniProt P10809). In words: cross-link between two proteins; cross-linking mass spectrometry.
The next test deals with ADP/ATP translocase 3 (UniProt P12236). Briefly: cross-link between two proteins; co-fractionation; cross-linking mass spectrometry.
Sequence of ADP/ATP translocase 3 (P12236 whole entry): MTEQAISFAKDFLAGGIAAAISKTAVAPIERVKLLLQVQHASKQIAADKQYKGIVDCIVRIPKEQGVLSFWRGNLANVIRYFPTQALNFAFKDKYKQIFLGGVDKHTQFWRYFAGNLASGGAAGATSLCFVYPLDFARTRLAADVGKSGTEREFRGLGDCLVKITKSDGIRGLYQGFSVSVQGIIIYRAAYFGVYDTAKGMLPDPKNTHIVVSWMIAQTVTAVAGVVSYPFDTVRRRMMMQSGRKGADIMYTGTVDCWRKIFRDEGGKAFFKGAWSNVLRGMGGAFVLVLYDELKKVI

In the case of Putative GTP-binding protein 6, O43824, in test [1], the “listed as a hit” value is listed as “yes”.
ADP/ATP translocase 2, P05141: in the test with ADP/ATP translocase 3, the “listed as a hit” value is recorded as “yes”.
